Only some compounds are listed: those with a hit (about 4.1% of all), similar ones and a draw of the others.
DAX1 inh-1: DAX1 (NR0B1) inhibitors, primary screen, cell-based, HEK293, Gal4-DAX1, luciferase luminescence; Nuclear receptor subfamily 0 group B member 1 (Homo sapiens), P51843; HEK293 Gal4-DAX1 luciferase reporter; inhibition, % at 6.75 µM; hit rate 0.99% among 340,000; AID 504766, 2011;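 active means inhibition above the mean over all tested compounds plus 3 SD, cut at about 4.2% in these data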;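 further: 0% = DAX1-transfected cells with DMSO and 100% = empty-vector control cells with DMSO; inhibition shows as a rise in luminescence from relieved DAX1 repression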
DAX1 inh-2: DAX1 (NR0B1) inhibitors on StAR promoter, primary screen, cell-based, luminescence, SF-1 (NR5A1), full-length DAX-1; HEK293T StAR-luciferase reporter, SF-1/DAX-1 repression relief; inhibition, % at 6.8 µM; hit rate 1.1% among 370,000; AID 652010, 2013;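 active means inhibition above the mean over all tested compounds plus 3 SD, cut at about 3.6% in these data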;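 further: 0% = DAX-1 cells with DMSO and 100% = cells lacking DAX-1 with DMSO; higher inhibition means more luminescence from relief of DAX-1 repression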
hgDAF-12 ag: H. glycines DAF-12 receptor agonists, primary screen, cell-based, luminescence, HEK293, GAL4 fusion, UAS-luciferase; Nuclear hormone receptor DAF-12 (Heterodera glycines), GAL4 fusion; HEK293 GAL4-hgDAF12 UAS-luciferase reporter, agonist luminescence; normalized to butyrate control; activation, % at 6.8 µM; hit rate 1.8% among 370,000;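 active means activation above a cutoff set at the mean of all screened compounds plus 3 SD, cut at about 10% in these data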;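 further: 0% = DMSO wells and 100% = sodium butyrate wells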
ssDAF-12 act: S. stercoralis DAF-12 nuclear receptor activators, primary screen, cell-based, luminescence, HEK293, GRIP1 co-expression, lit1-tk-luc. Nuclear hormone receptor DAF-12 (Strongyloides stercoralis). HEK293 ssDAF-12/GRIP1 lit1-tk-luc reporter; % of 3 µM dafachronic acid response. activation, % at 6.8 µM. hit rate 1% among 370,000. AID 652126, 2013;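 active means activation above the mean over all tested compounds plus 3 SD, cut at about 0.9% in these data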;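 further: 0% = DMSO-only wells and 100% = 3 µM delta7-dafachronic acid wells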
hcDAF-12 act: H. contortus DAF-12 nuclear receptor activators, primary screen, cell-based, luminescence, HEK293, lit1-tk-luc reporter; activation, % at 6.8 µM; AID 652067, 2013; HEK293 hcDAF-12 lit1-tk-luc reporter; 0% DMSO, 100% Δ7-dafachronic acid; hit rate 1.4% among 370,000;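 active means activation above the mean of all tested compounds plus 3 SD, cut at about 5.5% in these data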;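 further: 100% = response to 3 µM Δ7-dafachronic acid high control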
DAX1 conf: DAX1 (NR0B1) inhibitors relieving SF-1 repression, confirmation, cell-based, luminescence, HEK293T, full-length DAX-1, SF-1 activated StAR promoter. shares compounds with DAX1 inh-2. inhibition, % at 6.8 µM. HEK293T StAR-promoter luciferase reporter, SF-1/DAX-1 repression. hit rate 87% among 2,400;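 active means inhibition above the average of every tested compound plus 3 SD, cut at about 3.8% in these data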;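 further: 0% = DAX-1 cells with DMSO and 100% = no DAX-1 control cells with DMSO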
Target sequence (P51843 whole entry, looked up): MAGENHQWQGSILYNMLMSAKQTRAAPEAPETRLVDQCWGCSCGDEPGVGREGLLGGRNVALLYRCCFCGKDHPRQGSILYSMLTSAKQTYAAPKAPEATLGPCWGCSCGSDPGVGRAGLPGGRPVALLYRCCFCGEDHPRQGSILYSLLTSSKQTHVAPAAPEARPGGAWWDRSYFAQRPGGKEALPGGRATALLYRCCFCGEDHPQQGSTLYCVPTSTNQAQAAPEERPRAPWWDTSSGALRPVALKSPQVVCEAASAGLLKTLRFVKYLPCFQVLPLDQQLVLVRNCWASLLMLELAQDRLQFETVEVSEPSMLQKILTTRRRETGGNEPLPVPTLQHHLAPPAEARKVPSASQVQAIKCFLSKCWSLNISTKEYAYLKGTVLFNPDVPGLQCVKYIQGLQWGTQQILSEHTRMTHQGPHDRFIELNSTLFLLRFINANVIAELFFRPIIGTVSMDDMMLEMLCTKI
SF1 mutant ctr: StAR reporter signal changes without DAX1, counter-screen for DAX1 inhibitor project, cell-based, luminescence, AF-2 mutant SF-1, transactivation; hit rate 78% among 2,400; shares compounds with DAX1 inh-2; HEK293 StAR-luciferase, SF-1 AF2 mutant; inhibition, % at 6.8 µM;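 active means inhibition above the mean of all tested compounds plus 3 SD, cut at about 3% in these data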;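 further: 0% = DAX-1 transfected cells with DMSO and 100% = cells without DAX-1 with DMSO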
LXR ag: LXR agonists, Gal4 luciferase reporter, confirmation, counter-screen for hcDAF-12 agonist project, cell-based, luminescence, HEK293, H. contortus campaign. activation, % at 6.8 µM. shares compounds with hcDAF-12 act. 3,400 tested, under 10 active. HEK293 Gal4-LXR tk-luc reporter, 24 h; normalized: DMSO 0%, positive control 100%;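 active means mean percent activation of the reporter above a cutoff set as the average over tested compounds plus their standard deviation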
hcDAF12 ag: H. contortus DAF-12 receptor agonists, confirmation, cell-based, luminescence, HEK293, lit1-tk-luc, triplicate | shares compounds with hcDAF-12 act | HEK293 hcDAF-12 lit1-tk-luc reporter; % of Δ7-dafachronic acid response | activation, % at 6.8 µM | hit rate 61% among 3,400;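 active means mean activation across triplicate tests above the threshold derived from the earlier primary screen, cut at about 5.5% in these data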;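 further: 0% = DMSO only wells and 100% = 3 µM Δ7-dafachronic acid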
hgDAF12 ag: H. glycines DAF-12 receptor agonists, confirmation, cell-based, luminescence, HEK293, GAL4-LBD fusion | shares compounds with hgDAF-12 ag | HEK293 GAL4-hgDAF12 luciferase reporter, agonist mode; percent of butyrate response | activation, % at 6.8 µM | AID 743050, 2013 | hit rate 80% among 3,300;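 active means mean activation over triplicate wells above the hit cutoff derived from the earlier primary screen, cut at about 11% in these data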;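 further: 0% = DMSO low control and 100% = 2 mM sodium butyrate high control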
LXRb DAF12 ctr: LXR agonists, Gal4 luciferase reporter, confirmation, counter-screen for hgDAF-12 agonist project, cell-based, luminescence, HEK293, H. glycines campaign. shares compounds with hgDAF-12 ag. 24 h. activation, % at 6.8 µM. 3,300 tested, under 10 active. AID 743051, 2013;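 active means mean activation of the triplicate above a set limit carried over from the primary screen, none filed active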
Numbers without * were called inactive; x = no result shown.

SMILES	DAX1 inh-1	DAX1 inh-2	hgDAF-12 ag	ssDAF-12 act	hcDAF-12 act	DAX1 conf	SF1 mutant ctr	hgDAF12 ag	LXRb DAF12 ctr	others
O=[N+]([O-])c1cccc(COc2ccc(CN3CCCC3)cc2)c1	2	4.5*	24*	0	3	11*	6.8*	15*	1
COc1ccc(C(N)c2csc(Nc3nncc4ccccc34)n2)cc1 (stereo unspecified)	x	-1	-2	-2	0	x	x	x	x
Cc1cc(F)ccc1-c1cc(C(=O)Nc2ccccc2)[nH]n1	x	12*	21*	1.5*	12*	15*	5.8*	20*	1	LXR ag=2;hcDAF12 ag=14*
COc1ccc(CCNc2cc(C)nc3c(-c4ccccc4OC)cnn23)cc1OC	0	-1	-1	-1	-3	x	x	x	x
c1ccc(-c2nc(-c3nccc4ccccc34)oc2-c2ccccc2)cc1	5.0*	4.8*	18*	3.0*	15*	4.8*	2	19*	1	LXR ag=1;hcDAF12 ag=5.7*
N#Cc1cnn(-c2ccccc2)c1NC(=O)c1ccccc1F	1	-1	5	-1	-2	x	x	x	x
CN(C)c1nc2ccccc2n(C)c1=O	0	0	1	-1	-2	x	x	x	x
Cc1cc(-c2nc3ccccc3[nH]2)ccc1N	2	8.0*	15*	1.2*	6.4*	14*	7.2*	17*	1
O=C(Nc1cccc(S(=O)(=O)N2CCCC2)c1)c1cc(-c2ccccn2)nc2ccccc12	-1	0	0	0	-1	x	x	x	x
COc1ccc(NC(=O)c2nc3ccccc3s2)cc1	-1	5.0*	10	2.5*	17*	13*	8.2*	x	x	LXR ag=2;hcDAF12 ag=15*
CC(C)(C)c1ccc(C(=O)Nc2cnccn2)cc1	-1	5.3*	10	0	6.7*	14*	7.3*	x	x	LXR ag=1;hcDAF12 ag=5
CC(C)c1ccc(/C=C/c2ccc(=O)n(C)n2)cc1	1	5.3*	19*	0	6.4*	6.7*	3.4*	14*	1
COc1ccc2oc(-c3ccccc3)cc(=O)c2c1	x	5.8*	13*	1.1*	7.6*	13*	5.4*	16*	1	LXR ag=2;hcDAF12 ag=8.5*
O=C(O)c1ccc(CN2C[C@@H](CO)O[C@@H](n3cnc4c(NCc5ccco5)ncnc43)C2)cc1	x	0	0	-1	0	x	x	x	x
O=C(CCCc1ccccn1)c1ccccc1	1	5.6*	18*	0	7.7*	11*	5.8*	11*	1	LXR ag=1;hcDAF12 ag=3
O=C(NN1CCOCC1)c1cc(Cl)ccc1Cl	1	-1	1	0	-1	x	x	x	x
CC(=O)c1ccc(Nc2ccc(-c3ccccc3F)nn2)cc1	1	4.7*	18*	1	5	14*	6.8*	19*	1
C(=N\Nc1nc2ccccc2s1)/c1ccccn1	x	-3	-14	-3	-5	x	x	x	x
O=C(Nc1ccccc1)OCCc1ccccn1	5.8*	9.3*	14*	-1	4	7.4*	4.2*	11*	1
O=C(NC(=S)Nc1ccccc1Br)C1CC1	1	1	3	-1	0	x	x	x	x
COc1ccc(C(=O)Nc2cnccn2)cc1[N+](=O)[O-]	2	-5	3	-1	-1	x	x	x	x
CC(C)C1C(C#N)=C(N)Oc2n[nH]c(-c3ccccc3)c21 (stereo unspecified)	0	-1	-2	-1	-1	x	x	x	x
CC(=O)Nc1ccc2nc(-c3ccccc3)cn2c1	1	6.0*	21*	1	4	10.0*	6.6*	17*	1
N#Cc1ccsc1NC(=O)COC(=O)c1ccc(NC(N)=O)cc1	1	6.0*	17*	0	8.0*	9.7*	7.1*	16*	1	LXR ag=1;hcDAF12 ag=5.6*
O=C(CCS(=O)(=O)c1ccccc1)Nc1nc2c(s1)COc1ccccc1-2	-1	-2	-3	-1	1	x	x	x	x
O=C(NCCc1ccc(Cl)cc1)c1ccc2c(c1)OCO2	1	11*	13*	0	4	12*	6.6*	16*	1
COc1cc(OC)c(NC(=O)c2ccccc2F)cc1Cl	1	1	2	0	5	x	x	x	x
CN(CC(=O)Nc1ccccc1Br)C(=O)c1cc2c(s1)CCCCC2	4.2*	6.4*	14*	0	2	7.5*	4.9*	11*	0
Cc1ccc(C(C[N+](=O)[O-])c2c(C)[nH]n(-c3ccccc3)c2=O)cc1 (stereo unspecified)	1	0	2	-1	1	x	x	x	x
COc1cc(-c2cc(=O)c3ccc(O)cc3o2)cc(OC)c1OC	x	-1	-3	-1	-3	x	x	x	x

Screening results (PubChem)
